Assay results reported in PubChem BioAssay AID1159580 (chemical genetic matrix, 2015).
Screen size: about 5,500 compounds; about 2,000 (36%) were called active. Roughly 18% stayed inconclusive and do not appear here. Cut-off read from the data, not from the text of the source: active = normalized growth mostly below about 0.91 (no sharp cut-off); inconclusive = no clear call, values can overlap the other calls; inactive = mostly above about 0.92. This is one part of the list.

Experiment: chemical genetic growth profiling, strain panel (AID 1159580);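 note: tested at 20 µM; growth read once vehicle control cultures reached saturation at 30 °C; 1 = growth at the plate median or of vehicle wells; lower values mean less growth of the strain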
Details: growth OD
[1] = S. cerevisiae deletion strains, locus YAL013W, strain DEP1, active compounds read low
[2] = S. cerevisiae deletion strains, locus YBR229C, strain ROT2, active compounds read low
[3] = S. cerevisiae deletion strains, locus YDL101C, strain DUN1, active compounds read low
[4] = S. cerevisiae deletion strains, locus YDL134C, strain PPH21, active compounds read low
[5] = S. cerevisiae deletion strains, locus YEL061C, strain CIN8, active compounds read low
[6] = S. cerevisiae deletion strains, locus YGR078C, strain PAC10, active compounds read low
[7] = S. cerevisiae deletion strains, locus YHR030C, strain SLT2, active compounds read low
[8] = S. cerevisiae deletion strains, locus YJR043C, strain POL32, active compounds read low
[9] = S. cerevisiae deletion strains, locus YLR039C, strain RIC1, active compounds read low
[10] = S. cerevisiae deletion strains, locus YLR262C, strain YPT6, active compounds read low
[11] = S. cerevisiae deletion strains, locus YMR307W, strain GAS1, active compounds read low
[12] = S. cerevisiae deletion strains, locus YNL153C, strain GIM3, active compounds read low
[13] = S. cerevisiae deletion strains, locus YNL322C, strain KRE1, active compounds read low
[14] = S. cerevisiae deletion strains, locus YPL055C, strain LGE1, active compounds read low

Measured: normalized growth

Nc1nc2ncc(C(=O)O)nc2c(=O)[nH]1
inactive: [1] 1.01 | S. cerevisiae deletion strains, locus YBR021W, strain FUR4, active compounds read low 1 | [2] 1.01 | S. cerevisiae deletion strains, locus YCL029C, strain bik1, active compounds read low 1.03 | S. cerevisiae deletion strains, locus YDL035C, strain GPR1, active compounds read low 1 | S. cerevisiae deletion strains, locus YDL074C, strain BRE1, active compounds read low 1.01 | [3] 1.01 | [4] 1.01 | S. cerevisiae deletion strains, locus YDL185W, strain tfp1, active compounds read low 1.04 | S. cerevisiae deletion strains, locus YDL192W, strain arf1, active compounds read low 1.03 | S. cerevisiae deletion strains, locus YDR101C, strain arx1, active compounds read low 1.03 | S. cerevisiae deletion strains, locus YDR162C, strain NBP2, active compounds read low 1.03 | S. cerevisiae deletion strains, locus YDR318W, strain mcm21, active compounds read low 1.02 | S. cerevisiae deletion strains, locus YDR388W, active compounds read low 1.02 | S. cerevisiae deletion strains, locus YDR502C, strain sam2, active compounds read low 1.04 | [5] 1.01 | S. cerevisiae deletion strains, locus YER110C, active compounds read low 1.05 | S. cerevisiae deletion strains, locus YER155C, strain BEM2, active compounds read low 1.01 | S. cerevisiae deletion strains, locus YER167W, strain BCK2, active compounds read low 1.01 | S. cerevisiae deletion strains, locus YGL078C, strain dbp3, active compounds read low 1.03 | S. cerevisiae deletion strains, locus YGL086W, strain mad1, active compounds read low 1 | S. cerevisiae deletion strains, locus YGL248W, strain PDE1, active compounds read low 1.02 | [6] 1.01 | S. cerevisiae deletion strains, locus YGR135W, strain pre9, active compounds read low 1.01 | S. cerevisiae deletion strains, locus YGR252W, strain gcn5, active compounds read low 1.07 | [7] 1.01 | S. cerevisiae deletion strains, locus YHR079C, strain IRE1 (second series), active compounds read low 1.05 | S. cerevisiae deletion strains, locus YHR094C, strain hxt1, active compounds read low 1.04 | S. cerevisiae deletion strains, locus YHR129C, strain ARP1, active compounds read low 1.01 | S. cerevisiae deletion strains, locus YHR200W, strain rpn10, active compounds read low 1 | S. cerevisiae deletion strains, locus YIL066C, strain RNR3, active compounds read low 1.02 | S. cerevisiae deletion strains, locus YIL073C, strain SPO22, active compounds read low 1.1 | S. cerevisiae deletion strains, locus YIL125W, strain kgd1, active compounds read low 1.03 | S. cerevisiae deletion strains, locus YIR030C, strain dcg1, active compounds read low 1.04 | S. cerevisiae deletion strains, locus YJL095W, strain BCK1, active compounds read low 1.01 | S. cerevisiae deletion strains, locus YJL134W, strain LCB3, active compounds read low 1.01 | S. cerevisiae deletion strains, locus YJL168C, strain set2, active compounds read low 1.05 | S. cerevisiae deletion strains, locus YJL187C, strain SWE1 (second series), active compounds read low 1.01 | [8] 0.997 | S. cerevisiae deletion strains, locus YKL009W, strain mrt4, active compounds read low 1.02 | S. cerevisiae deletion strains, locus YKL068W, active compounds read low 1.03 | S. cerevisiae deletion strains, locus YKL085W, strain MDH1 (second series), active compounds read low 1.01 | S. cerevisiae deletion strains, locus YKL085W, strain MDH1, active compounds read low 1.01 | S. cerevisiae deletion strains, locus YKR001C, strain vps1, active compounds read low 1.02 | [9] 1.03 | S. cerevisiae deletion strains, locus YLR058C, strain SHM2, active compounds read low 1.01 | S. cerevisiae deletion strains, locus YLR102C, strain apc9, active compounds read low 1.04 | [10] 1.03 | S. cerevisiae deletion strains, locus YLR268W, strain sec22, active compounds read low 1.04 | S. cerevisiae deletion strains, locus YLR330W, strain CHS5, active compounds read low 1.01 | S. cerevisiae deletion strains, locus YLR342W, strain FKS1 (second series), active compounds read low 0.998 | S. cerevisiae deletion strains, locus YLR371W, strain rom2, active compounds read low 1.06 | S. cerevisiae deletion strains, locus YLR418C, strain cdc73, active compounds read low 1.03 | S. cerevisiae deletion strains, locus YML016C, strain PPZ1, active compounds read low 1.01 | S. cerevisiae deletion strains, locus YML032C, strain rad52, active compounds read low 1.02 | S. cerevisiae deletion strains, locus YML124C, strain tub3, active compounds read low 1.02 | S. cerevisiae deletion strains, locus YMR078C, strain ctf18, active compounds read low 1.05 | S. cerevisiae deletion strains, locus YMR223W, strain ubp8, active compounds read low 1.03 | [11] 1.01 | S. cerevisiae deletion strains, locus YNL067W, strain RPL9B, active compounds read low 1.01 | [12] 1.01 | S. cerevisiae deletion strains, locus YNL233W, strain BNI4, active compounds read low 1 | S. cerevisiae deletion strains, locus YNL250W, strain rad50, active compounds read low 1.03 | S. cerevisiae deletion strains, locus YNL271C, strain bni1, active compounds read low 1.03 | S. cerevisiae deletion strains, locus YNL298W, strain CLA4, active compounds read low 1.04 | S. cerevisiae deletion strains, locus YNL307C, strain MCK1, active compounds read low 1.06 | [13] 1.01 | S. cerevisiae deletion strains, locus YNR052C, strain pop2, active compounds read low 1.03 | S. cerevisiae deletion strains, locus YOL012C, strain htz1 1.02 | S. cerevisiae deletion strains, locus YOL147C, strain pex11, active compounds read low 1.04 | S. cerevisiae deletion strains, locus YOR061W, strain CKA2, active compounds read low 1.02 | S. cerevisiae deletion strains, locus YOR069W, strain VPS5, active compounds read low 1.01 | S. cerevisiae deletion strains, locus YOR136W, strain idh2, active compounds read low 1.04 | S. cerevisiae deletion strains, locus YOR144C, strain elg1, active compounds read low 1.03 | S. cerevisiae deletion strains, locus YOR184W, strain ser1, active compounds read low 1.04 | S. cerevisiae deletion strains, locus YOR316C, strain cot1, active compounds read low 1.06 | [14] 1.01 | S. cerevisiae deletion strains, locus YPR119W, strain clb2, active compounds read low 1.03 | S. cerevisiae deletion strains, locus YPR141C, strain kar3, active compounds read low 1.02 | S. cerevisiae deletion strains, locus YPR163C, strain tif3, active compounds read low 1.05 | S. cerevisiae deletion strains, locus YPR167C, strain met16, active compounds read low 1.06 | S. cerevisiae deletion strains, strain wtn01, active compounds read low 1.02 | S. cerevisiae strains, strain wild type, active compounds read low 1.01

COc1cccc(C2C3=C(CC(C)(C)CC3=O)OC3=C2C(=O)CC(C)(C)C3)c1O
inactive: [1] 1 | [2] 0.987 | S. cerevisiae deletion strains, locus YCL061C, strain MRC1, active compounds read low 1.02 | [3] 1.01 | [4] 0.978 | S. cerevisiae deletion strains, locus YDR150W, strain NUM1, active compounds read low 1.04 | [5] 0.965 | [6] 1 | [7] 1.08 | S. cerevisiae deletion strains, locus YHR087W, strain rtc3, active compounds read low 0.958 | [8] 1.03 | S. cerevisiae deletion strains, locus YJR075W, strain HOC1, active compounds read low 1 | S. cerevisiae deletion strains, locus YKL190W, strain CNB1, active compounds read low 0.988 | [9] 1.08 | S. cerevisiae deletion strains, locus YLR058C, strain SHM2 (second series), active compounds read low 0.991 | S. cerevisiae deletion strains, locus YLR085C, strain ARP6, active compounds read low 0.977 | [10] 1.04 | S. cerevisiae deletion strains, locus YML094W, strain GIM5, active compounds read low 1.01 | S. cerevisiae deletion strains, locus YMR219W, strain ESC1, active compounds read low 1 | S. cerevisiae deletion strains, locus YMR263W, strain SAP30, active compounds read low 0.999 | [11] 0.876 | S. cerevisiae deletion strains, locus YNL128W, strain TEP1, active compounds read low 0.983 | [12] 1 | S. cerevisiae deletion strains, locus YNL298W, strain CLA4 (second series), active compounds read low 0.927 | [13] 0.993 | S. cerevisiae deletion strains, locus YNR030W, strain Alg12, active compounds read low 0.977 | S. cerevisiae deletion strains, locus YOL006C, strain TOP1, active compounds read low 0.947 | [14] 1 | S. cerevisiae deletion strains, locus YPL241C, strain CIN2, active compounds read low 1.01 | S. cerevisiae deletion strains, locus YPR135W, strain CTF4, active compounds read low 0.976
